Molecules are shown by their SMILES. Screen size: about 390,000 compounds; about 2,200 (0.56%) were called active. Where a call stands in place of a potency, no number is given. Roughly 3% stayed inconclusive and do not appear here. The sample holds actives, similar compounds and a random draw of the others, so the mix is not that of the screen. The call rests on the fitted dose curve; in most records, active means well fitted inhibition curve with a large enough effect; inconclusive means small, poorly fitted or top-dose-only effect; inactive means no such curve, though single readings can be large or run the other way.

The source of these data is PubChem BioAssay AID540317 (National Center for Advancing Translational Sciences (NCATS), 2011).
Potency means the concentration at half of the fitted maximal effect.

Chain of Chromobox protein homolog 1 (Homo sapiens) (P83916 whole entry, looked up): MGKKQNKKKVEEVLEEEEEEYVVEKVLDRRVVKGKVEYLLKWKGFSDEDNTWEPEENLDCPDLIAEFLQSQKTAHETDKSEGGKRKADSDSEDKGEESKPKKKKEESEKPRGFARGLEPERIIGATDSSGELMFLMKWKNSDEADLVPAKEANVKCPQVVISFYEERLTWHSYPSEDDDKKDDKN

The assay concerns the target Chromobox protein homolog 1 (Homo sapiens) (UniProt P83916). As to the kind of experiment: HTS for Inhibitors of HP1-beta Chromodomain Interactions with Methylated Histone Tails. Further: nearly all actives have a fitted effect of over 70% in size. The following applies: AlphaScreen HP1-beta / biotin-H3K9me3 peptide binding; series mostly up to 114 µM. In a few lines:
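AlphaScreen: HP1-beta (50 nM) preformed 30 min with biotin-H3(1-18)K9me3 peptide (50 nM) in PBS pH 7.4, 0.01% Tween-20. Compound added for 30 min at RT, then streptavidin donor/nickel chelate acceptor beads (10 ug/mL) for 30 min.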
On the technique in general: In Alpha technology, singlet oxygen from a donor bead excites a nearby acceptor bead.
In the case of `CC1CCN(C(=S)c2ccc(-c3ccc(Cl)cc3Cl)o2)CC1`, the Potency is 22.4 µM (active). As for `CCCCNC(=O)Cn1c(SCc2cccc(Cl)c2)nc2ccncc21`, the entry is “inactive”; as for `CCc1ccc(NC(=O)CN2C(=O)CCSc3ccc(S(=O)(=O)N4CCCC4)cc32)cc1`, “inactive”; as for `CN(C)c1ccc(Nc2c3c4c(cccc4n(C)c2=O)C(=O)c2ccccc2-3)cc1`, 4.47 µM (active). As for `CC(C)OP(=O)(OC(C)C)C(Nc1ccccc1)c1cccc([N+](=O)[O-])c1` (stereo not given), the entry is “inactive”; as for `O=C(O)c1ccc2c(c1)N(Cc1ccc(F)cc1)C(=O)c1ccccc1S2=O` (stereo not given), “inactive”; as for `Cc1sc(NC(=O)C2C3CCC(O3)C2C(=O)O)c(C(=O)OC(C)C)c1-c1ccc(Cl)cc1` (stereo not given), 4.47 µM (active). With `O=C(CN1CCN(c2cccc(Cl)c2)CC1)Nc1ccc(S(=O)(=O)N2CCOCC2)cc1` the entry was “inactive”; with `Clc1cccc(-n2ncc3c(NCCc4ccccc4)ncnc32)c1`, “inactive”; with `Cc1cc([N+](=O)[O-])c(NC2CCCCC2)c([N+](=O)[O-])c1`, 15.8 µM (active). Regarding `Cc1ccc(Nc2nc3ccccc3nc2-n2nc(C)cc2C)c(Cl)c1`, the Potency entry was “inactive”. Take `COc1ccc(CN(Cc2ccccc2)C(=O)c2ccc(O)cc2)cc1COc1ccc(NC(C)=O)cc1`: the Potency entry was “inactive”. With `O=S(=O)(Nc1ccc2nc(-c3cccc(Cl)c3)oc2c1)c1ccccc1` the entry was “inactive”. For the compound `O=C(NC(=S)Nc1ncccn1)c1ccccc1Br`, the Potency result was “inactive”.

Take `Cc1ccc(-c2nnc3ccc(SCC(N)=O)nn23)cc1`: the Potency result is “inactive”. As for `Cc1ccc(NC(=O)Cn2cnc3nc4c(cc3c2=O)CCCC4)cc1Cl`, the Potency entry is “inactive”. As for `COc1cc(/C=N\Nc2nc(-c3cccs3)c(NC(C)=O)s2)ccc1O`, the figure is 22.4 µM (active); as for `Cc1cc(C)cc(NS(=O)(=O)c2ccc3[nH]cc(C(=O)N4CCCCC4)c(=O)c3c2)c1`, “inactive”; as for `CCOC(=O)C1C(=O)C=C(c2ccc(OC)cc2)CC1c1ccco1` (stereo not given), “inactive”. With `CCOCCCNC(=O)c1ccc2nc(CCc3ccccc3)oc2c1` the entry was “inactive”; with `Nc1ccc2nc3c(=O)[nH]c(=S)[nH]c3nc2c1`, 2 µM (active); with `Cc1cc(C)cc(NC(=O)c2cnc3sc(N4CCCC4)nn3c2=O)c1`, “inactive”. With `Cc1ccc(CCNC(=O)c2nnc(Cc3cccc(F)c3)o2)cc1` the entry was “inactive”; with `CCCn1c2ccccc2c2cnn(CC(=O)N(C)c3ccccc3CC)c(=O)c21`, “inactive”.

Turning to `CCOc1ccccc1NC(=O)Cn1c2ncccc2c(=O)n1-c1ccc(C)c(C)c1`, the Potency entry was “inactive”.

For the compound `Oc1ccc(N2CCN(C(=S)NCc3ccccc3)CC2)cc1`, the Potency result was “inactive”.

Regarding `CCOc1ccc(S(=O)(=O)c2cn(Cc3ccc(OC)cc3)c3ccc(F)cc3c2=O)cc1`, the Potency result is “inactive”. Take `C=CC1=C(C(=O)O)N2C(=O)[C@@H](NC(=O)/C(=N/OCC(=O)O)c3csc(N)n3)[C@H]2SC1`: the Potency is 14.1 µM (active).

In the case of `Cc1ccc(SCC(CC(C)C)N2CCN(CCc3ccccc3)CCC2=O)cc1` (stereo not given), the Potency result is “inactive”.

For `CCn1c2c(c(=O)n3ncc(C(=O)N4CCN(c5ccccc5)CC4)c13)CN(Cc1ccc(OC)cc1)CC2`, the Potency result was “inactive”.

For `CC(=O)N1CC[n+]2c(-c3ccc([N+](=O)[O-])cc3)csc21`, the Potency is 10 µM (active). With `Cc1ccc(CNS(=O)(=O)c2ccc(-c3cc(C(F)(F)F)on3)s2)cc1` the entry was “inactive”. With `CSc1nnc(SCc2nc3sc(C(=O)O)c(C)c3c(=O)[nH]2)s1`, the Potency is 50.1 µM (active). As for `O=C(Nc1ccccc1Br)c1cc(CN2CCCC2)on1`, the entry is “inactive”.

In the case of `CCOc1ccc(-n2c(N)c(C(=O)NCC3CCCO3)sc2=S)cc1` (stereo not given), the Potency was 17.8 µM (active). With `CC(C)OC(=O)c1cc(NC(=O)C2C3CCC(O3)C2C(=O)O)cc(C(=O)OC(C)C)c1` (stereo not given), the Potency entry is “inactive”. As to `CCOC(=O)c1c(NC(=O)c2cc(-c3ccc(Cl)cc3)on2)sc2c1CCCC2`, the Potency entry is “inactive”. In the case of `Cc1cc(C=O)c(C)n1-c1ccc(NC2CCCCC2)c([N+](=O)[O-])c1`, the Potency was 25.1 µM (active). With `COc1ccc(-c2nc(SCC(=O)N3CCCCC3C)n[nH]2)cc1` (stereo not given) the entry was “inactive”.

As to `O=C(CN1CCC(NC(=O)C2CC2)CC1)Nc1ccccc1[N+](=O)[O-]`, the Potency entry is “inactive”. With `CCCN(C(=O)Cn1ncc2c([nH]c3ccc(C)cc32)c1=O)c1ccccc1C` the entry was “inactive”; with `COc1ccc(Cn2c(=O)sc3ccccc32)cc1OC`, “inactive”.

Turning to `COc1ccc(-c2nnc(SCC(=O)Nc3ccc(C(C)C)cc3)nc2-c2ccc(OC)c(OC)c2)cc1OC`, the Potency result is “inactive”. Consider `COc1cccc(Nc2nc3ccccc3c3nncn23)c1`, for which the Potency entry was “inactive”. As for `Oc1ccc(Cl)cc1C1C=C(c2ccc3c(c2)OCO3)NC(c2c(F)cccc2Cl)N1` (stereo not given), the entry is “inactive”; as for `CCOC(=O)c1ccc(NC(=O)Cn2cc(S(=O)(=O)Cc3ccccc3F)c3ccccc32)cc1`, “inactive”. With `Cc1csc2nc(COC(=O)c3ccccc3NC(=O)c3ccccc3Cl)cc(=O)n12` the entry was “inactive”; with `COc1ccc(N2CCC(CNC(=S)Nc3c(C)cccc3C)C2)cc1` (stereo not given), 20 µM (active). For the compound `CCOC(=O)c1c(NC(C)=O)c2c3c(sc2n1Cc1c(C)cc(C)cc1C)CCCC3`, the Potency entry is “inactive”. Turning to `CCN1CCN(c2ccc([N+](=O)[O-])cc2C(=O)c2ccc(Cl)cc2)CC1`, the Potency result was “inactive”. As for `COc1ccc(NC(=S)NCC2CCN(c3ccc(OC)cc3)C2)cc1` (stereo not given), the figure is 25.1 µM (active). With `Cc1nnc(N2CCCC(C(=O)NCCN(C)C)C2)c2nn(-c3ccccc3)c(C)c12` (stereo not given), the Potency result was “inactive”.

Take `O=C(c1ccc2c(=O)n(Cc3ccco3)c(=S)[nH]c2c1)N1CCCC1`: the Potency entry is “inactive”. With `COC(=O)c1ccc(/C=N/N2C(C)CCCC2C)cc1` (stereo not given) the entry was “inactive”; with `CCCNC(=O)C1CCC(Cn2c(=O)c3sccc3n(Cc3ccccc3F)c2=O)CC1` (stereo not given), “inactive”. Turning to `CC(C)C(=O)Nc1nc2c(s1)CC(C(C)(C)C)CC2` (stereo not given), the Potency entry is “inactive”. With `CN1/C(=c2/s/c(=C3/C(=O)N(c4ccccc4)NC3=Nc3ccccc3)n(C)c2=O)C(C)(C)c2ccccc21` the figure was 28.2 µM (active); with `O=S(=O)(c1ccccc1)c1nc(-c2ccc(Cl)cc2Cl)oc1N1CCCCC1`, “inactive”; with `COc1ccc(CNC(=O)CSCc2nc(-c3ccccc3F)oc2C)cc1`, “inactive”.

As to `Fc1ccc(C(Nc2ccc(Cl)c(C(F)(F)F)c2)c2nnc(-c3ccccc3)o2)cc1` (stereo not given), the Potency entry was “inactive”. For `COc1ccccc1N1CCN(C(CNC(=O)C(=O)NCc2ccc(C)cc2)c2cccnc2)CC1` (stereo not given), the Potency entry is “inactive”. With `Cc1nc(N2CCOCC2)c2c(C(=O)NCc3cccc(Cl)c3)c(C)oc2n1`, the Potency entry was “inactive”.

On to `COc1ccc(Cl)cc1NC(=O)CN(C)CC(=O)Nc1ccc2c(c1)OCO2`, for which the Potency result was “inactive”. For the compound `Cc1cccc(C)c1NC(=O)CNC(=O)C1CCCC1`, the Potency entry is “inactive”. As for `Cc1ccc(Nc2cc(C)nc3c(C)ccc([N+](=O)[O-])c23)cc1`, the figure is 22.4 µM (active); as for `CCOc1ccc(NC(=O)c2cc(S(=O)(=O)N3CCCC3)c[nH]2)cc1`, “inactive”; as for `CC(=O)Nc1ccc(S(=O)(=O)N2CCN(c3ccccc3)CC2)cc1`, “inactive”. In the case of `O=C(CC1SC(N2CCOCC2)=NC1=O)Nc1ccccc1F` (stereo not given), the Potency entry is “inactive”. With `COc1ccccc1-c1nnc(C2CCN(C(=O)c3ccc(Cl)cc3)CC2)o1` the entry was “inactive”. As to `COC(=O)c1ccccc1NC(=O)C(Cc1ccccc1)N1Cc2ccccc2C1=O` (stereo not given), the Potency result is “inactive”. With `CCc1ccc(NC(=O)CCCc2nnc3n(CCCOC)c(=O)c4sccc4n23)cc1` the entry was “inactive”.

For `C=CCCN(C(Cc1ccccc1)C(=O)OC)S(=O)(=O)c1cc(Br)ccc1Br` (stereo not given), the Potency entry is “inactive”. With `COc1cccc(CNC(=O)CSc2c3c(nc4cc(Cl)ccc24)CCCC3)c1` the entry was “inactive”; with `COc1cc(/C=C2/SC(=S)N(Cc3ccccc3)C2=O)cc(OC)c1O`, 20 µM (active). As for `O=C(NCc1ccccc1)c1cc(-c2cccc(Cl)c2)on1`, the entry is “inactive”; as for `Cc1nc2c(c(C)nn2-c2ccccc2)c(C)c1CCC(=O)NCCc1ccc(Cl)cc1`, “inactive”; as for `COc1ccc(Br)cc1C1C2C=CCC(C)C2C(=O)N1Cc1ccccc1` (stereo not given), “inactive”. `CCN(CC)S(=O)(=O)c1cccc(-c2n[nH]c(=S)n2/N=C/c2ccc(C(=O)OC)cc2)c1`: the Potency was 50.1 µM (active). Turning to `COc1ccc(CCn2c3c(c(=O)[nH]c2=S)CN(C(C)C)CN3)cc1OC`, the Potency result was “inactive”. Consider `Cc1ccccc1CSc1nc(-c2ccccc2)nc2c1Cc1c(CO)cnc(C)c1O2`, for which the Potency result is “inactive”. As to `CCCCc1nn2c(=O)cc(COC(=O)c3ccccc3NC(=O)C(C)(C)C)nc2s1`, the Potency entry is “inactive”. With `COc1ccc(-c2ccc(C3C4C=CCCC4(C)C(=O)N3Cc3ccccc3)c(F)c2)cc1OC` (stereo not given), the Potency entry is “inactive”. With `CCc1ccc(OCCCn2c(CCCNC(=O)C3CCCCC3)nc3ccccc32)cc1` the entry was “inactive”; with `CCOc1ccc(Nc2nc3c(S(=O)(=O)c4cccc(Cl)c4)nnn3c3ccsc23)cc1`, “inactive”.

For `CC(=O)Nc1ccc(S(=O)(=O)Nc2ccc(N3CCCCC3)cc2)cc1`, the Potency was 20 µM (active).

With `CCOc1cccc(CC(=O)N2CCc3c([nH]c4ccccc34)C2c2ccc(F)cc2)c1OCC` (stereo not given), the Potency entry was “inactive”.

`CCOc1cccc2c1N[C@@H](c1ccc(C(=O)O)cc1)[C@H]1CC=C[C@@H]21`: the Potency is 35.5 µM (active). As for `COc1ccc(N(C)C(=O)C2CCN(S(=O)(=O)c3cc(Br)cc4c3N(C(C)=O)CC4)CC2)cc1`, the entry is “inactive”; as for `CC1CCCCC1NC(=O)CSc1nnc(-c2ccncc2)n1CCCN(C)C` (stereo not given), 28.2 µM (active); as for `O=C(NCc1ccccc1)c1cccc(NC(=O)N2CCSc3ncccc32)c1`, “inactive”. For `COc1cccc(CNC(=O)Cn2c(=O)c3cccn3c3ccc(F)cc32)c1OC`, the Potency entry is “inactive”. As for `CCC(C)c1ccc2oc(-c3ccc(NC(=O)c4cc5ccccc5o4)cc3)nc2c1` (stereo not given), the entry is “inactive”; as for `CCOc1ccccc1N(C)C(=O)c1cc2c(s1)-c1ccccc1OC2`, “inactive”. On to `O=C1CSC(=S)N1/N=C/c1ccc(O)c([N+](=O)[O-])c1`, for which the Potency is 39.8 µM (active). With `COc1ccc(C2/C=C\CN(C(=O)c3ccc(C)cc3)C(Cc3ccccc3)C(=O)N2Cc2ccc(F)cc2)cc1` (stereo not given) the entry was “inactive”.
